The values below come from PubChem BioAssay (NCI).

SMILES strings stand for the structures. The panel holds about 79,000 compounds, 15% with a hit somewhere; the sample as a whole holds those more often. The source made the active and inactive calls. No stated cut-off is given here; in the data, active means growth inhibition above about 70%; inactive means the rest.

A short description of the test: NCI Yeast Anticancer Drug Screen. Data for the sgs1 mgt1 strain (AID 161).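 Further: 0% = growth of cultures given vehicle only.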 The following applies: S. cerevisiae sgs1 mgt1 strain, at 50.0 µM, hits give high values. The protocol: Growth inhibition of yeast strains with defined genetic alterations is measured as a screen for potential anti-cancer activity. Selected strains with alterations in DNA damage repair or cell cycle control were exposed to compounds and growth inhibition was measured relative to vehicle treated controls. The strain used in this assay is sgs1 mgt1
`O=C1c2ccccc2CCC12OC2c1ccncc1` (stereo not given): the growth inhibition is 25% (inactive).
In the case of `O=C1OC(c2ccc([N+](=O)[O-])cc2)=N/C1=C\c1cccc([N+](=O)[O-])c1`, the growth inhibition is 36.2% (inactive).
Then `Cc1ccc(NC(=S)Nc2ccccc2F)cc1`, with -2.2% (inactive); and `COc1ccc2c(c1)C/C(=C\c1cccc3ccccc13)C2=O`, with -0.15% (inactive).
As for `CC(=O)OCC12C(OC(C)=O)C(=O)C3C(OC(C)=O)C14OC3(C)COC(=O)c1cccnc1C(C)C(C)C(=O)OC(C(OC(C)=O)C2OC(C)=O)C4(C)O` (stereo not given), the growth inhibition was -24.1% (inactive).
With `CCOC(=O)CSc1ccnc(=O)[nH]1` the figure was -5.35% (inactive); with `O=C1NC(=O)C2C1C1C=C3c4ccccc4N(c4ccccc4)C32[C@H]2C(=O)NC(=O)[C@@H]12` (stereo not given in full), 7.15% (inactive); with `OC1(c2ccccc2)c2ccccc2Oc2cc(Cl)ccc21` (stereo not given), 2.8% (inactive).
Then `Brc1ccc(Br)nc1`, with -10.1% (inactive); and `O=[N+]([O-])c1ccc2nc(/C=C(\O)c3ccccc3)c(/C=C(\O)c3ccc(Cl)cc3)nc2c1`, with -52.5% (inactive).
On to `OC(CBr)(c1ccccc1)c1ccccc1`, for which the growth inhibition was 19.9% (inactive).
With `CO[C@@H]1O[C@H](C(=O)c2ccccc2)[C@H]2OC(C)(C)O[C@@H]12` the figure was 28.3% (inactive).
As for `O=S1CCS(=O)CCS(=O)CC1` (stereo not given), the growth inhibition was -0.6% (inactive).
For `NC1=Nc2cc(C(F)(F)F)ccc2Sc2nc3ccccc3n21`, the growth inhibition is 20.1% (inactive).
With `CCCC(C)C1(CC)NC(C)(C)CC(C)O1` (stereo not given) the figure was -5.75% (inactive); with `N#C/C(=C\n1c(=S)[nH]c2ccc([N+](=O)[O-])cc21)c1cccc(Cl)c1`, -34.1% (inactive); with `O=CN(CCO)CCO`, -3.5% (inactive).
Turning to `O=C(NC1CCCCC1)Oc1ccc(-c2ccccc2)cc1Cl`, the growth inhibition is 98.3% (active).
Then `CC(=O)N=C1N(/C=C2\C(=O)Oc3ccccc3C2=O)C(=O)/C(=C/c2ccc(OC(C)=O)cc2)N1C`, with -14.9% (inactive).
With `CN(C)c1ccc2oc3ccccc3c2c1` the figure was -21.4% (inactive); with `COc1cc(C=Nc2cc(Cl)c(N=O)c(Cl)c2)ccc1N(CCCCl)CCCCl`, 40.8% (inactive).
Then `NC(=S)n1nc(-c2ccccc2)c(N=Nc2ccccc2[N+](=O)[O-])c1-c1ccccc1`, with -3.15% (inactive); and `CCN(CC)CC(C(=O)Nc1c(C)cccc1C)/C(C)=N\NC(=O)C[N+](C)(C)C` (stereo not given), with -26.6% (inactive).
As to `O=c1[nH]c2nc3ccccc3c(=O)n2/c1=C/c1ccc(O)cc1`, the growth inhibition was -12% (inactive).
In the case of `CCCCOC(=O)c1ccccc1`, the growth inhibition was -10.2% (inactive).
Regarding `CC(=O)/C(C(=N)C(=O)c1ccccc1)=C(\C)O`, the growth inhibition is 3.5% (inactive).
Regarding `Nc1ccc2c(c1)Cc1cc(O)ccc1-2`, the growth inhibition is 1.45% (inactive).
For `N#C/C(=C\NC(N)=S)C(=O)c1ccc2ccccc2c1`, the growth inhibition is -25.9% (inactive).
With `O=C1C=C2SCCN2C(=O)C1` the figure was -9.15% (inactive); with `COc1ccc(/C=C/C(C)=O)c(OC)c1`, 2.15% (inactive).
In the case of `Cc1ccc(C(=O)Nc2c(C)cccc2C)cc1`, the growth inhibition was 13.5% (inactive).
With `O=C(Oc1ccccc1[N+](=O)[O-])Oc1ccccc1[N+](=O)[O-]` the figure was 19.5% (inactive).
Then `CC(=O)OC1CC[C@@]2(C)C(CC[C@]3(C)C2CC=C2[C@@H]4C(C)[C@H](C)CCC4(C)CCC23C)[C@@]1(C)C(=O)O` (stereo not given in full), with 16.4% (inactive); and `O=C(C[n+]1csc2ccccc21)c1ccc(-c2ccccc2)cc1`, with -11.9% (inactive); and `O=C(Nc1cc(C(F)(F)F)ccc1Cl)c1ccccc1F`, with -6.95% (inactive).
With `Cc1cc2c(c3c1C(=O)CC3)CCCC2(C)C` the figure was 2.75% (inactive); with `CC1=CC(/C=C(\C)CCCc2ccoc2)C2(OC(=O)C(C)=C2O)[C@H]2C1CC[C@@H]2C` (stereo not given in full), 53.5% (inactive).
Regarding `Nc1ccc(CCCCc2ccc(Cl)cc2Cl)cc1`, the growth inhibition was 98.5% (active).
With `COc1ccc(C2=NC(C)(C)CO2)cc1C` the figure was 3.6% (inactive).
Regarding `O=C(Cc1ccc2cc3c(cc2c1)OCO3)NCCc1ccc2c(c1)OCO2`, the growth inhibition was 25.8% (inactive).
